Bioassay records as filed in PubChem.
CtBP-E1A inh: qHTS Assay for Inhibitors of the CtBP/E1A Interaction. activity change, % (test concentration not listed). CtBP / adenovirus E1A interaction (AlphaScreen). AlphaScreen GST-E1A/His-CtBP binding, 1536-well; stronger effect = lower value. 340,000 tested, 0.49% active; in the data active = activity change below about -65%; inconclusive = mostly about -30% to -63%; note: % is set by controls: 0 for no effect and ±100 for the full control effect
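GST-E1A and His-tagged CtBP (125 nM each as 5X stock) were preincubated with pin-transferred compound for 2 h at 37 °C in the dark, then glutathione donor and nickel acceptor beads were added for 1 h before AlphaScreen reading.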
Six1-Eya2 blk: qHTS Assay for Inhibitors of the Six1/Eya2 Interaction; 360,000 tested, 0.56% active; AlphaScreen GST-Six1/His-Eya2 binding, biochemical; stronger effect = lower value; activity change, % (no concentration beside the values); in the data active = activity change below about -65%; inconclusive = mostly about -30% to -63%; note: % is set by controls: 0 for no effect and ±100 for the full control effect
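GST-Six1 + His-Eya2 (5X stock: 250/500 nM); Tris pH 8.0, 300 mM NaCl, 0.05% BSA, 0.02% Tween 20; GSH donor/Ni acceptor beads; 1 h 37 °C dark; AlphaScreen readout.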
G9a block: qHTS Assay for Inhibitors of Histone Lysine Methyltransferase G9a; Potency, µM (titrated, usually from 102 µM), for inactives: top-dose activity, negative = inhibition, actives largely listed as inhibitors; Histone-lysine N-methyltransferase EHMT2 (Homo sapiens), Q96KQ7; G9a H3K9 monomethylation, AlphaScreen, 2 h; 350,000 tested, 8.8% active; note: potency is the fitted concentration of half-maximal effect; % is set by controls: 0 for no effect and ±100 for the full control effect; nearly all actives have a fitted effect of over 75% in size
Target sequence (Q96KQ7 913-1193 limits assumed): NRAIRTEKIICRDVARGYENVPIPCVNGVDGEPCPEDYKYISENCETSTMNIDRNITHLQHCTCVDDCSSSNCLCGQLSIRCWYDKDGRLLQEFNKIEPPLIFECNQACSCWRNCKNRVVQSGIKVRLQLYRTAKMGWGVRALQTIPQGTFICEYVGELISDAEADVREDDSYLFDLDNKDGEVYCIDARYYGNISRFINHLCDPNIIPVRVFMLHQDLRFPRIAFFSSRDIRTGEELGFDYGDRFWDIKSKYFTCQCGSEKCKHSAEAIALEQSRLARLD
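Step 1: enzyme (final 20 nM) with compound, 15 min RT. Step 2: substrate peptide 500 nM and SAM 20 uM, 2 h RT. Step 3: anti-H3K9me1 antibody and AlphaScreen beads, 10 min, then plate read.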
JMJD2A Tudor inh: qHTS Assay for Inhibitors of JMJD2A-Tudor Domain. Lysine-specific demethylase 4A (Homo sapiens), O75164. AlphaScreen JMJD2A-Tudor / H3K4me3 peptide binding. Potency, µM (series often up to 114 µM), for inactives: top-dose activity change, negative = inhibition, hits mostly inhibitors. 390,000 tested, 4.4% active; note: potency is the fitted concentration of half-maximal effect; % is set by controls: 0 for no effect and ±100 for the full control effect; nearly all actives have a fitted effect of over 50% in size
HP1b binding inh: HTS for Inhibitors of HP1-beta Chromodomain Interactions with Methylated Histone Tails; Chromobox protein homolog 1 (Homo sapiens), P83916; AlphaScreen HP1-beta / biotin-H3K9me3 peptide binding; 390,000 tested, 0.56% active; Potency, µM (highest dose often 114 µM), for the others: at the top dose activity change, negative = inhibition, actives largely listed as inhibitors; note: potency is the fitted concentration of half-maximal effect; nearly all actives have a fitted effect of over 70% in size
Target sequence (P83916 whole entry, looked up): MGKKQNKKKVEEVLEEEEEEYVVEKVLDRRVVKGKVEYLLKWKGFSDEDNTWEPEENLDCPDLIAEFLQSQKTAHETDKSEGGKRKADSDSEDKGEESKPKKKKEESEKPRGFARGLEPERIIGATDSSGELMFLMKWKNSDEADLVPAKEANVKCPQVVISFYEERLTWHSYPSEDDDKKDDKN
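Compound inhibition of the preformed complex between 50 nM HP1-beta and 50 nM biotinylated H3K9me3 peptide was read by AlphaScreen. Buffer was PBS pH 7.4 with 0.01% Tween-20. Incubations ran 30 min at room temperature, with 10 ug/mL donor/acceptor beads.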
BAZ2B inh: qHTS Assay for Inhibitors of BAZ2B; Bromodomain adjacent to zinc finger domain protein 2B (Homo sapiens), Q9UIF8; AlphaScreen BAZ2B-H3K14Ac peptide displacement; Potency, µM (series often up to 114 µM), for inactives: at the top dose activity change, negative = inhibition, most hits filed as inhibitors; 360,000 tested, 4.4% active; note: potency is the fitted concentration of half-maximal effect; % is set by controls: 0 for no effect and ±100 for the full control effect; nearly all actives have a fitted effect of over 60% in size
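Protein-peptide AlphaScreen: BAZ2B 50 nM, b-H3K14Ac 50 nM, 1x PBS pH 7.4 + 0.01% Tween-20. Preincubation 30 min RT; cpd 30 min RT (top 110 uM); beads 20 min RT, light-protected.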
* marks the source's active call; other numbers are inactive results; ? = inconclusive; · = not tested or not shown; [ ] = another dose, or the depositor's remark. Compounds with a hit are over-represented: about 10% of the library has one in this group of screens. Unless noted, calls come from the whole dose curve; as a rule, active = well fitted inhibition curve with a large enough effect; inconclusive = small, poorly fitted or top-dose-only effect; inactive = no such curve, though single readings can be large or run the other way.

SMILES	CtBP-E1A inh	Six1-Eya2 blk	G9a block	JMJD2A Tudor inh	HP1b binding inh	BAZ2B inh
CC(=O)Nc1ccc(C)cc1-c1nc2ccccc2n(Cc2cccc(Br)c2)c1=O	·	·	-50.4%[59 µM]	-5.3%	36.3%	1.9%
COc1ccc(S(=O)(=O)Nc2ccccc2OC)cc1C	9.9	8.8	-6.4%[59 µM]	3.9%	16.3%	-2.5%
CCC(C)NC(=O)c1sc2nc(C)c(C(=O)Nc3ccc(C)cc3C)c(-c3ccc(Br)cc3)c2c1N (stereo not given)	·	·	?	8.5%	67.4%	3.5%
O=C1CSC(c2ccccc2F)N1CCN1CCCCC1 (stereo not given)	1.1	0.7	79.4µM*	-11.7%	34.6%	-36.7%
O=C(c1ccco1)N1CCN(C(=O)c2cc(-c3ccccn3)nc3ccc(Cl)cc23)CC1	-91.9*	-86.6*	?	-6.3%[57.1 µM]	-15.4%	-30.3%
CCN(CC)C(=O)Oc1ccc(Cl)c2cccnc12	9.4	17.8	31.3%	-2.8%	-4.6%	-13.1%
O=C(COC(=O)c1cncc(Br)c1)Nc1nnc(-c2ccccc2)o1	?	-24.8	·	50.1µM*	24.7%	·
O=C(c1cccc(Cl)c1)C1CCCN(Cc2ccc(N3CCNC3=O)cc2)C1 (stereo not given)	-12.4	-4.1	50.1µM*	?	8.0%	?
CCCC(CCC)=NNc1ccc(S(=O)(=O)Nc2ccccc2OC)cc1[N+](=O)[O-]	?	?	?	14.1µM*	28.2µM*	10µM*
O=[N+]([O-])c1ccc(CN2CCN(c3ccc([N+](=O)[O-])cc3)CC2)cc1	-1.0	-17.2	12.6µM*	3.16µM*	50.1µM*	25.1µM*
COc1ccc(CCC(=O)NCc2ccc3c(c2)CCN3C(=O)c2cccc(C)c2)cc1	·	·	-2.2%[59 µM]	-26.0%	23.8%	-15.6%
C=Cc1ccc(CSc2nc(-c3ccccc3Cl)nc3c2Cc2c(CO)cnc(C)c2O3)cc1	·	·	-29.4%[59 µM]	-9.2%	27.8%	-16.6%
COc1ccc(/C=C/C(=O)NC(=S)NNC(=O)c2cccs2)cc1OC	-1.9	-10.6	?	14.5%	22.8%	10.4%
CN(C)CCN(C(=O)c1ccc(S(=O)(=O)N2CCCC2)cc1)c1nc2ccc(Br)cc2s1	7.6	2.2	70.8µM*	-24.1%	34.8%	-17.5%
Cc1ccc(Nc2nc(C#N)nc(NC3CCCC3)n2)cc1	·	·	·	-16.4%	·	·
FC(F)(F)c1ccccc1-c1cc(NCc2cccs2)ncn1	·	·	-32.9%[0.501 µM]	·	·	·
COc1cccc(C2CC(=O)Nc3cc4c(cc32)OCCO4)c1OC(C)C (stereo not given)	-7.1	-18.8	44.7µM*	?	?	-33.7%
CCCc1ccc(Oc2cc(NN3CCCCC3)c([N+](=O)[O-])cc2[N+](=O)[O-])cc1	0.0	2.1	-4.6%	-33.3%	3.9%	-37.9%
Cc1cc(Cn2nnnc2-c2ccncc2)cc(C)c1O	-11.5	-1.2	35.5µM*	-6.3%	46.7%	-10.9%
NCCCNc1ccc(Br)cn1	·	·	·	-8.8%	25.7%	·
COc1ccc(S(=O)(=O)Nc2c(C(=O)O)[nH]c3ccccc23)cc1	2.4	-0.3	44.7µM*	-26.7%	71.9%	-17.8%
COC(=O)Cn1c(=NC(=O)c2ccc3c(c2)OCCO3)sc2ccccc21	·	·	-8.1%[59 µM]	-6.2%	35.3%[57 µM]	8.3%
O=C(O)c1ccc(/C=N/N2CCN(Cc3ccccc3)CC2)cc1	5.4	-0.3	?	-5.4%	28.8%	89.1µM*
CC(OC(=O)Cn1[nH]c(=O)c2ccccc2c1=O)C(=O)Nc1ccccc1[N+](=O)[O-] (stereo not given)	-2.5	-1.4	-9.2%[2.33 µM]	-13.1%	6.3%	-6.4%
COc1cccc(Cn2c(=O)c(-c3cccs3)nc3cnc(OCc4ccccc4)nc32)c1	·	·	5.5%[0.501 µM]	·	·	·
SMILES	CtBP-E1A inh	Six1-Eya2 blk	G9a block	JMJD2A Tudor inh	HP1b binding inh	BAZ2B inh
Cn1cnc(Sc2ncnc3nc[nH]c23)c1[N+](=O)[O-]	·	-9.5	·	6.31µM*	?	?
CN(C)c1ccc(/C=N\Nc2ccccn2)cc1	-28.3	?	39.8µM*	?	?	25.1µM*
CNc1nc(-c2ccc3c(c2)CCN3C(=O)c2ccc(F)cc2)cs1	·	-8.5	31.6µM*	-27.1%	9.2%	?
O=C(NCc1ccco1)c1ccccc1Br	3.2	-3.5	9.4%[12.7 µM]	50.1µM*	-22.9%	12.5%
O=C(COCc1cc(-c2ccc(F)cc2)on1)Nc1cc(Cl)ccc1O	·	·	-28.6%[59 µM]	-16.2%	11.9%	-11.6%
c1ccc(N=NN2CCOCC2)cc1	1.0	2.4	·	·	·	·
COc1ccc(CC2CCOC2=O)cc1 (stereo not given)	3.1	6.2	-15.7%[59 µM]	-22.5%	12.0%	·
COc1ccc(-c2nc3ccccc3n3c(-c4cccc(C)c4)c4c(=O)n(C)c(=O)n(C)c4c23)cc1OC	·	·	-4.9%[59 µM]	-34.7%	16.9%	-1.7%
Cc1cc(-c2ccc(C)c(S(=O)(=O)N(C)c3ccc(C)c(C)c3)c2)on1	·	·	-1.6%[59 µM]	26.0%	77.2%	20.1%
CC(C)OCCCn1c(=O)c2ccccc2n2c(-c3ccccc3)nnc12	·	·	?	50.1µM*	5.1%	50.1µM*
CCCNc1ccc(-c2nc(-c3ccncc3)no2)cc1[N+](=O)[O-]	·	·	-6.7%[59 µM]	-14.2%	29.3%	-19.3%
